# Assay results taken from PubChem BioAssay AID687001 (Broad Institute, 2013).
# Entries with a potency or affinity are not part of this list. Calls of active or inactive are those of the source.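 How the source made its calls: active means signal-lowering compounds whose fitted half-maximal concentration is at or below twice the top tested dose in every run; inconclusive means runs disagree, flat 30 to 70% inhibition, or poor curve fit; inactive means the rest.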
# Biological target: Protein S100-A4 (Homo sapiens) (UniProt P26447)
# Assay: S100A4-myosin IIA binding inhibitor potency, dose response, biochemical, fluorescence polarization, cherry-picked hits (AID 687001)
# Settings: FP, S100A4/TAMRA-myosin IIA peptide binding; series mostly up to 11 µM
# Sequence of Protein S100-A4 (Homo sapiens) (P26447 whole entry, looked up): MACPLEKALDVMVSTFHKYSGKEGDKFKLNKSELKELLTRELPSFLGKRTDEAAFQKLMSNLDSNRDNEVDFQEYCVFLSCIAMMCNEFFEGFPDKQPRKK
row,SMILES,outcome
1,O=C1N[C@@H](Cc2ccccc2)COC(=O)[C@@H](Cc2ccc(F)cc2)CC/C=C/C[C@H]1CC(=O)N(CCO)Cc1ccccc1,inactive
2,CCCCN(C(=O)c1c(-c2ccccc2)noc1C)c1c(N)n(CCC)c(=O)[nH]c1=O,inactive
3,Cc1ccc(S(=O)(=O)Nc2ccc3c(c2)C(=O)N([C@H](C)CO)C[C@@H](C)[C@H](CN(C)S(C)(=O)=O)OCCCC[C@@H](C)O3)cc1,inactive
4,O=C(O)c1ccc2c(c1)C(=O)N(c1cccc3ccccc13)C2=O,inactive
5,Cc1cccc(NC(=O)CNC(=O)c2ccccc2Cl)n1,inactive
6,O=C(OCc1ccccc1)/C(=C/c1ccccc1Cl)NC(=O)c1ccco1,inactive
7,C/C=C/c1ccc([C@H]2[C@@H](CO)N(C(=O)Nc3ccccc3F)[C@H]2C#N)cc1,inactive
8,COc1cc(/C=C/C(=O)OCC(=O)N2c3ccccc3NC(=O)C2(C)C)cc(OC)c1OC,inactive
9,COc1ccc(CN(C)C[C@H]2OCCCC[C@@H](C)Oc3ccc(NC(=O)Nc4ccc5c(c4)OCO5)cc3C(=O)N([C@H](C)CO)C[C@H]2C)cc1,inactive
10,Cc1ccccc1S(=O)(=O)N1C[C@H](O)COC[C@@H]2O[C@@H](CC(=O)NCc3ccccc3Cl)CC[C@H]21,inactive
11,CCCNC(=O)C(Cc1ccc(C(F)(F)F)cc1)NC(=O)c1ccc2ccccc2n1 (centres undefined),inactive
12,O=C(Cc1c(F)cccc1Cl)Nc1ccccn1,inactive
13,C[C@H]1CN([C@@H](C)CO)C(=O)Cc2cc(NC(=O)CCC(F)(F)F)ccc2O[C@@H]1CN(C)C,inactive
14,O=C(COC(=O)/C=C/c1ccc(Br)o1)Nc1ccc2[nH]c(=O)[nH]c2c1,inactive
